Measurements as given in PubChem BioAssay AID1777 (Sanford-Burnham Center for Chemical Genomics, 2009).
Out of some 280,000 compounds screened, about 50 (0.02%) were called active. Rule as the data show it: active = activation above about 50% (passing the limit was not always enough); inactive = the rest. The list comes from a sample in which actives are over-represented; it also holds similar structures and randomly drawn compounds. Entries with a potency or affinity are not part of this list.

These compounds were tested against Kappa-type opioid receptor (Homo sapiens) (UniProt P41145) (assay: kappa opioid receptor activators – cell-based, luminescence, uHTS, primary screen (AID 1777)). Conditions: KOR beta-arrestin recruitment, at 10 µM, stronger effect = higher value.
Kappa-type opioid receptor (Homo sapiens), sequence (P41145 whole entry, looked up): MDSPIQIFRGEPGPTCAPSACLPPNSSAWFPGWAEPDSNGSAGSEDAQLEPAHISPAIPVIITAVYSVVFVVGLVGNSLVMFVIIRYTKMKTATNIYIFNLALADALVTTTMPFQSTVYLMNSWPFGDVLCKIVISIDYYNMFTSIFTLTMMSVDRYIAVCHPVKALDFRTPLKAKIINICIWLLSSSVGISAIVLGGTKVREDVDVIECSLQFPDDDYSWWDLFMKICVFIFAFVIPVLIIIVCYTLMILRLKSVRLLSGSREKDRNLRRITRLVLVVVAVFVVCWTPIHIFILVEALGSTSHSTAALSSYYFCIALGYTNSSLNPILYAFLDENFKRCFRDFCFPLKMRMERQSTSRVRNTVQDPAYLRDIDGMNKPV

activation, active:
Cc1cccc2cc(CN(Cc3cccs3)C(c3nnnn3C3CCCC3)C(C)C)c(=O)[nH]c12 (stereo unspecified) 66%
c1ccc(Cn2c(-c3cccs3)nc3nc4ccccc4nc32)cc1 65.7%
CC[C@@H](C(=O)[C@@H](C)[C@@H](O)[C@H](C)CCc1ccc(C)c(O)c1C(=O)O)[C@H]1O[C@](CC)([C@H]2CC[C@](O)(CC)[C@H](C)O2)C[C@@H]1C 83.4%
COc1ccc(C(=O)CSc2nnc(-c3ccc(S(=O)(=O)N4CCOCC4)cc3)o2)cc1 50.2%
O=C(Nc1nc(-c2ccccc2)cs1)c1ccccc1NS(=O)(=O)c1ccc(F)cc1 111%
CNC(=O)/C(C#N)=C/c1ccc(-c2nc3ccccc3s2)o1 169%
CCCSc1nnc2n(Cc3ccccc3)c(=O)c3c4c(sc3n12)CCC4 69.7%

activation, inactive:
Cc1ccc(S(=O)(=O)Nc2ccccc2C(=O)Nc2nc(-c3ccc(F)cc3)cs2)cc1 13%
CCC(C)(C(=O)NC1CCCC1)N(Cc1cccs1)C(C)=O (stereo unspecified) -2.2%
CCN(CC)S(=O)(=O)c1ccc(-c2nnc(SCC(=O)c3ccc(OC)cc3)o2)cc1 3.1%
O=C(C(Cc1ccccc1)n1cccc1)N1CCN(c2ccccc2)CC1 (stereo unspecified) -3.7%
CC[n+]1c(-c2ccc(C)cc2)csc1Nc1c(C)n(C)n(-c2ccccc2)c1=O -4.9%
COc1cc([N+](=O)[O-])ccc1NC(=O)Nc1ccc(C(=O)N2CCCC2)cc1 -5.9%
CCCN(Cc1cc2cc(C)ccc2[nH]c1=O)C(=O)c1ccccn1 9.9%
COc1ccc(CCN2C(=O)CSC2=Nc2ccc(C)cc2C)cc1OC 9.8%
COC(=O)C1=CN(CC2CCCO2)C=C(C(=O)OC)C1c1ccsc1 (stereo unspecified) -4.3%
CC(C)(C)c1cc(C(=O)NC2CC2)n(Cc2ccc(F)cc2)n1 -4.7%
Cn1c(=O)c2c([nH]c(OCc3ccc(Cl)cc3Cl)[n+]2Cc2ccc(F)cc2)n(C)c1=O 6.8%
O=C(Cc1cccs1)N(Cc1cccs1)C1(C(=O)NC2CCCCC2)CCCCC1 -1.5%
CCOC(=O)c1ccccc1N/C=C1\CCCC1=O 0.9%
C=CCSc1nc(C)c(CCC(C)C)c(=O)[nH]1 -2.2%
CC(Nc1cccnc1)=C(C#N)C#N -7.7%
CN(C)S(=O)(=O)c1ccc(NC(=O)N2CCN(c3ccccc3)CC2)cc1 22.3%
CCC(C)(C(=O)NC1CCCCC1)N(Cc1cccs1)C(=O)Cc1cccs1 (stereo unspecified) 3.8%
CC(C)N1CCc2c(sc(NC(=O)c3ccc4ccccc4c3)c2C(N)=O)C1 -0.3%
COCC(=O)N(Cc1cc2ccccc2[nH]c1=O)c1ccc(OC)cc1 9.6%
Cc1c(Cl)cccc1N1C(=O)C2ON(c3ccccc3)C(c3cccnc3)C2C1=O (stereo unspecified) 0.9%
CCOC(=O)Cn1cnc2c(nnn2-c2ccccc2)c1=O -1%
O=C(c1ccc(=O)[nH]c1)N(Cc1ccco1)C1(C(=O)NC2CCCC2)CCCCC1 6%
Cc1cccc(C)c1NC(=O)C1(N(C(=O)c2ccccn2)c2ccc(O)cc2)CCCCC1 -0.3%
O=c1[nH]cc(S(=O)(=O)NCc2ccccc2)c(=O)[nH]1 -1.3%
CCc1ccccc1NC(=O)c1cccc(N2C(=O)C3C4CCC(C4)C3C2=O)c1 (stereo unspecified) 3.3%
Cc1cc(C)cc(C(=O)NCC(=O)OCC(=O)N2CCN(S(=O)(=O)c3ccc4ccccc4c3)CC2)c1 -0.4%
Cc1ccc(OC(C)c2nnc(N)s2)cc1Cl (stereo unspecified) -0.5%
Cc1ccc(S(=O)(=O)N2CCN(CC(=O)N/N=C/C=C/c3ccccc3)CC2)cc1 0.3%
COC(=O)CSc1nnc(-c2ccccn2)n1Cc1ccco1 -0.5%
O=C(c1ccc2c3n(nc2c1)-c1ccccc1CO3)N1CCOCC1 0.7%
COc1ccc(-n2c(C)cc(C(=O)COc3ccc(-n4cnnn4)cc3)c2C)cc1 3.1%
CN=C1SC(CC(=O)Nc2ccccc2F)C(=O)N1/N=C/c1ccc(O)c(OC)c1 (stereo unspecified) 14.6%
Brc1ccc(CSc2nnc(-c3cnccn3)n2Cc2ccco2)cc1 41.3%
Cc1cccc(N2CCN(C(=O)C(Cc3ccccc3)n3cccc3)CC2)c1C (stereo unspecified) 81%
Cc1cccc(C(C)C)c1NC(=O)c1ccc(COc2ccc3c(C)cc(=O)oc3c2)cc1 3.9%
CC(=O)N(Cc1ccco1)C1(C(=O)NC2CCCC2)CCCCC1 -1%
CCCC(=O)NC(c1ccc(Cl)cc1Cl)c1ccc2cccnc2c1O (stereo unspecified) -5.3%
COc1ccc(OCC(=O)NNC(=O)C2CCCO2)cc1 (stereo unspecified) 8.8%
COc1ccc(N=C2SCC(=O)N2CCc2ccc(OC)c(OC)c2)cc1 23.1%
O=C(c1ccc(=O)[nH]c1)N(Cc1ccco1)C1(C(=O)NC2CCCCC2)CCCCC1 -2.7%
Cc1oc(-c2ccccc2F)nc1CS(=O)CC(=O)NC1CC1 (stereo unspecified) 0.9%
Cc1cc(=O)cc(C)n1-c1ccc(Cl)cc1 1.5%
CCC(C)(C(=O)NC1CCCC1)N(Cc1cccs1)C(=O)Cc1cccs1 (stereo unspecified) -0.9%
COc1ccc(N2CCN(S(=O)(=O)CCNC(=O)COc3ccccc3OC)CC2)cc1 -4.1%
CC(=O)Nc1ccc(N/C=C/C(=O)c2ccccc2)cc1 -0.7%
O=C1CN(CC(=O)N2CCCCC2)c2ccccc2O1 -1.4%
Cc1ccc2c(CC(=O)NCC3COc4ccccc4O3)coc2c1 (stereo unspecified) -4.2%
Nc1ccc(C2(c3ccc(N)cc3)OC(=O)c3ccccc32)cc1 -7.1%
CCN1CCc2c(sc(NC(=O)c3cc4ccccc4cc3OC)c2C(N)=O)C1 0.1%
COc1ccc(NC2=NCCCCC2)cc1 -4.3%
C(=C\c1ccccc1)/CSc1nnc(-c2cnccn2)n1Cc1ccco1 16.2%
CCc1ccccc1OCC(=O)N(CC)CC(=O)NCc1ccc(F)cc1 -3%
Clc1cccc(CSc2nnc(-c3cccnc3)n2Cc2ccco2)c1 -4.9%
O=C(CSc1nnc(-c2ccccn2)n1Cc1ccco1)c1ccccc1 15.7%
O=C(NCC1CCCO1)C1CCCN(S(=O)(=O)c2ccc(Br)cc2)C1 (stereo unspecified) 0.4%
Cc1cccc(C)c1NC(=O)C1(N(Cc2ccco2)C(=O)Cn2nnnc2N)CCCCC1 -0.3%
COc1ccc(CN(CC2CCCO2)C(=O)CN2C(=O)C(C)Oc3ccc(C)cc32)cc1OC (stereo unspecified) 50.9%
CC1CCCN(C(=S)Nc2ccc(S(=O)(=O)N3CCCCC3)cc2)C1 (stereo unspecified) -0.4%
Cc1cccc(-n2ccnc2CN2CCN(C(C)C)C(CCO)C2)c1 (stereo unspecified) 8%
CCC(c1nnnn1C1CCCC1)N(Cc1cccs1)Cc1cc2cc(C)ccc2[nH]c1=O (stereo unspecified) 3.2%
CCC(C)(C(=O)NC1CCCC1)N(C)C(=O)c1ccccn1 (stereo unspecified) -0.7%
COc1ccc(C)cc1NC(=O)CSc1nnc(-c2ccccn2)n1Cc1ccco1 1.2%
CNC(=S)N(CCc1c(C)[nH]c2ccc(Cl)cc12)Cc1cccnc1 -1%
Cc1ccc(O)c(C(=O)c2cnn(C(=O)COc3ccc(Cl)cc3)c2)c1 0.1%
Cc1cc(C)n(-c2cccc(CN3CCC(CO)(Cc4ccccc4)CC3)c2)n1 -3.3%
Cc1ccc2cc(CN(Cc3ccc4c(c3)OCO4)Cc3nnnn3Cc3ccco3)c(=O)[nH]c2c1 26.7%
Cc1cc(C)n(CCNC(=O)c2cc(COc3ccc4ncccc4c3)on2)n1 0.2%
Cc1ccc(C)c2[nH]c(=O)c(CN(Cc3ccc4c(c3)OCO4)Cc3nnnn3Cc3ccco3)cc12 10.8%
CCn1c(=O)c(-c2cc(=O)[nH][nH]2)c(O)c2ccccc21 2.3%
O=C(Cc1cccs1)N(Cc1cccs1)C1(C(=O)NC2CCCC2)CCCCC1 -2.8%
O=C(c1ccc(S(=O)(=O)N2CCCC2)cc1)N1CCC(CN2C(=O)c3cccc4cccc(c34)C2=O)CC1 0.7%
Cc1ccc(O)c(N=Nc2ccc(S(=O)(=O)N3CCCC3)cc2)c1 -0.2%
Cc1cccc2cc(CN(Cc3cccs3)C3(c4nnnn4C4CCCC4)CCCC3)c(=O)[nH]c12 9.6%
C(=C\c1ccccc1)/CNCC1CCCO1 (stereo unspecified) 2%
Cc1cccc(C(=O)Nc2cccc(C(=O)N/N=C/c3ccc4c(c3)OCO4)c2)c1 -5.3%
CCOc1nc(NC2CCCC2)nc(N2CCC(C)CC2)n1 -3.8%
O=C(CN1CCN(c2ccc(F)cc2)CC1)Nc1cccnc1Cl 0.4%
O=C(c1ccc([N+](=O)[O-])cc1)N(Cc1ccc(Cl)cc1Cl)N1C(=O)CCCC1=O -0.8%
CCOc1ccc(N2C(=O)Nc3ccc(Br)cc3C2(O)C(=O)NCCN(C)C)cc1 (stereo unspecified) -0.1%
CCOc1ccccc1NC(=O)CCn1cccc1 -0.4%
O=C(c1ccc(Cl)cc1)N(Cc1ccccc1F)N1C(=O)CCCC1=O -0.9%
CC(=O)Nc1ccc(NC(=O)C(C)Sc2n[nH]c(=O)n2Cc2ccccc2)cc1 (stereo unspecified) -2.2%
CCCCCCCCCCCCOC1OC(CO)C(O)C(O)C1NC(C)=O (stereo unspecified) -0.9%
CC(N=C(NC#N)Nc1ccncc1)C(C)(C)C (stereo unspecified) -0.9%
